G9a inh – qHTS Assay for Inhibitors of Histone Lysine Methyltransferase G9a; Histone-lysine N-methyltransferase EHMT2 (Homo sapiens), Q96KQ7; G9a H3K9 monomethylation, AlphaScreen, 2 h; Potency, µM (series often up to 102 µM), most hits filed as inhibitors; 8.8% of 350,000 active; AID 504332, 2011; also: nearly all actives have a fitted effect of over 75% in size
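G9a (20 nM) preincubated 15 min RT with compounds, then 500 nM biotinylated H3K9 peptide and 20 uM SAM added; 2 h RT reaction. Monomethyl-H3K9 product detected by AlphaScreen with anti-H3K9me1 antibody, streptavidin donor and anti-rabbit IgG acceptor beads.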
HP1b binding inh – HTS for Inhibitors of HP1-beta Chromodomain Interactions with Methylated Histone Tails; Chromobox protein homolog 1 (Homo sapiens), P83916; AlphaScreen HP1-beta / biotin-H3K9me3 peptide binding; Potency, µM (doses to about 114 µM), most hits filed as inhibitors; 0.56% of 390,000 active; also: nearly all actives have a fitted effect of over 70% in size
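HP1-beta protein (50 nM final) preincubated 30 min at room temperature with biotinylated H3(1-18)K9me3 peptide (50 nM) in PBS pH 7.4, 0.01% Tween-20, then compound added for 30 min. AlphaScreen streptavidin donor/nickel chelate acceptor beads (10 ug/mL final), 30 min dark, luminescence read.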
VDR inh – Inhibitors of the vitamin D receptor (VDR): qHTS; 0.93% of 400,000 active; AID 504847, 2011; Potency, µM, usual class: inhibitors; VDR-SRC2-3 peptide fluorescence polarization, 2 h; Vitamin D3 receptor (Homo sapiens), P11473
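Two reagent solutions held at 4 deg C in the dark were dispensed, compounds pinned at 23 nl, and the mixture incubated 2 h at room temperature. Read-out: fluorescence polarization of VDR–SRC2-3 peptide binding.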
JMJD2A Tudor – qHTS Assay for Inhibitors of JMJD2A-Tudor Domain | Lysine-specific demethylase 4A (Homo sapiens), O75164 | AlphaScreen JMJD2A-Tudor / H3K4me3 peptide binding | Potency, µM (series often up to 114 µM), actives largely listed as inhibitors | 4.4% of 390,000 active | AID 504339, 2011; also: nearly all actives have a fitted effect of over 50% in size
Target sequence (O75164 whole entry, looked up, the tested form may be a part): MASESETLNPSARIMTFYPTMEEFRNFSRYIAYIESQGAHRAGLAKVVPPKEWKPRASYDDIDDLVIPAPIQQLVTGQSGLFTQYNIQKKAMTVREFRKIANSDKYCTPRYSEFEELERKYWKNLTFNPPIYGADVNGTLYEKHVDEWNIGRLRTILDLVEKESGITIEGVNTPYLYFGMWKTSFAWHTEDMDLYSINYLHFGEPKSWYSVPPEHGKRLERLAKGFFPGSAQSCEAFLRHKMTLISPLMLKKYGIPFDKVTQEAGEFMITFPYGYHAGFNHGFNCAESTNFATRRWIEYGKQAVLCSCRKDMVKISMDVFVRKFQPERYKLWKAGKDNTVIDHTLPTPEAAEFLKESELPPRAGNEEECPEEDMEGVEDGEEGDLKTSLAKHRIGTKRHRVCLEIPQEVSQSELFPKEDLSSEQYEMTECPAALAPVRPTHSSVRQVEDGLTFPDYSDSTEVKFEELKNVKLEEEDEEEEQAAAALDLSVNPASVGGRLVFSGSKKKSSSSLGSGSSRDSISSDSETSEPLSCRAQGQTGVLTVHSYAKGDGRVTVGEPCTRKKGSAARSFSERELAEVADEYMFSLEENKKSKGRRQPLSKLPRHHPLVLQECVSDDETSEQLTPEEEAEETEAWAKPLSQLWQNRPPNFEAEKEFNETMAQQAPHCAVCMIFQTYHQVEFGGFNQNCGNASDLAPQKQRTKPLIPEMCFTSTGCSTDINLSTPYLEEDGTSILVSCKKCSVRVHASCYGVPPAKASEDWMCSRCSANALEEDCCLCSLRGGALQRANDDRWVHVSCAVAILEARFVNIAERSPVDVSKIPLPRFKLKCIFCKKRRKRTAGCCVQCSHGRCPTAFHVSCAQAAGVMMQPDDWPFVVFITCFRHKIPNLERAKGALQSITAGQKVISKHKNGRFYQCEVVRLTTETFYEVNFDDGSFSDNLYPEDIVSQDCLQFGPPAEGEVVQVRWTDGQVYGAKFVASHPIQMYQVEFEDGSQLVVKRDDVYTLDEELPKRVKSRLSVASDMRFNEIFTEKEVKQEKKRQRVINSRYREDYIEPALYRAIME
PLK1 PBD inh – qHTS for Inhibitors of PLK1-PDB (polo-like kinase 1 - polo-box domain): Primary Screen; Serine/threonine-protein kinase PLK1 (Homo sapiens), P53350; Plk1 PBD binding of FITC phosphopeptide, fluorescence polarization; Potency, µM, hits mostly inhibitors; 2.8% of 360,000 active; AID 720504, 2013; also: series mostly up to about 57 µM; nearly all actives have a fitted effect of over 65% in size
BAZ2B block – qHTS Assay for Inhibitors of BAZ2B | 4.4% of 360,000 active | AID 504333, 2011 | Bromodomain adjacent to zinc finger domain protein 2B (Homo sapiens), Q9UIF8 | AlphaScreen BAZ2B-H3K14Ac peptide displacement | Potency, µM (highest dose often 114 µM), usual class: inhibitors; also: nearly all actives have a fitted effect of over 60% in size
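Multi-concentration screen (max 110 uM) measuring displacement of acetylated histone H3 peptide from BAZ2B by AlphaScreen, using 50 nM protein, 50 nM peptide and 10 ug/mL streptavidin donor plus Ni-chelate acceptor beads.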
Each line names hits and unclear results; the compound was inactive in the other large screens; ! = not confirmed by another sample. An excerpt weighted towards active compounds, which were near 11% of everything screened. Calls follow the shape of the dose curve; as a rule, active = well fitted curve in the direction sought with a large enough effect; inconclusive = small, poorly fitted or top-dose-only effect, or another doubt; inactive = no such curve, though single readings can be large; an effect the other way counts as inactive or inconclusive.

COCCN(C(=O)COc1ccccc1C#N)c1c(N)n(Cc2ccccc2)c(=O)[nH]c1=O	none
O=c1[nH]c2ccc(S(=O)(=O)Nc3ccc(Cl)cc3)cc2[nH]1	none
CSc1nnc(-c2ccccc2)n1N	none
COc1ccc2cc(C(c3nnnn3CCc3ccccc3)N3CCCC(C)C3)c(=O)[nH]c2c1 (configuration not stated)	G9a inh 44.7µM, JMJD2A Tudor inconclusive
CCc1cccc(C)c1Nc1c(-c2ccc(N3CCOCC3)cc2)nc2ncccn12	G9a inh 10µM, HP1b binding inh inconclusive, JMJD2A Tudor 40µM, BAZ2B block 28µM (no result: PLK1 PBD inh)
Fc1ccc(-c2oncc2-c2nnnn2-c2ccccc2)cc1F	none
Cn1c(=O)c2c(-c3ccc(Cl)cc3)n(Cc3ccccc3)cc2n(C)c1=O	none (no result: PLK1 PBD inh)
CSc1ccc(-c2sc(Nc3ccccc3)n[n+]2-c2ccc(F)cc2)cc1	G9a inh 50µM, JMJD2A Tudor 56µM, PLK1 PBD inh 30µM, BAZ2B block inconclusive
Cc1ccc(Oc2ccccc2/C=N/O)cc1	PLK1 PBD inh 3.4µM
CC1CCN(CCCCOc2cccc(Br)c2)CC1	G9a inh 8.9µM, HP1b binding inh inconclusive, JMJD2A Tudor 1.8µM, BAZ2B block inconclusive
S=c1[nH]nc(C2CCCCC2)n1/N=C/c1ccccc1	G9a inh 20µM, JMJD2A Tudor 56µM, PLK1 PBD inh inconclusive
COc1ccc(-n2ncc(C(C)NS(=O)(=O)c3cc(F)ccc3C)c2C)cc1 (configuration not stated)	G9a inh inconclusive
Cc1cccc(OCC(=O)NN2C(=O)C3C4C=CC(O4)C3C2=O)c1 (configuration not stated)	G9a inh 8.9µM
COc1ccc(-c2nnc(SCC(=O)NCc3ccco3)o2)cc1	G9a inh inconclusive
Cc1ccc(NCN2C(=O)C3C4CCC(C4)C3C2=O)cc1 (configuration not stated)	none (no result: HP1b binding inh, VDR inh, JMJD2A Tudor, PLK1 PBD inh)
CC(C)(C)c1csc(N/N=C/c2cccnc2)n1	G9a inh inconclusive, JMJD2A Tudor inconclusive, BAZ2B block 39.8µM
COc1ccc(OCC(=O)NNC(=S)NC(=O)c2ccc([N+](=O)[O-])cc2)cc1	G9a inh 1.1µM, PLK1 PBD inh 24µM
CC(C)=CCC/C(C)=C/CNC(=O)C[C@H]1C[C@H](C(=O)N2CCOCC2)[C@@]2(C)c3[nH]c4cc(-c5ccco5)ccc4c3CCN2C1=O	HP1b binding inh inconclusive, JMJD2A Tudor 40µM (no result: G9a inh, BAZ2B block)
Cc1ccc(C)c(NC(=O)COC(=O)c2cc(=O)c3ccccc3o2)c1	none
Cc1cc(C)cc(NC(=O)CN(c2cc(C(F)(F)F)ccc2Cl)S(=O)(=O)c2ccccc2)c1	none (no result: PLK1 PBD inh)
CCOCCn1ccc2c(OCC(=O)Nc3cccc([N+](=O)[O-])c3)cccc2c1=O	none (no result: PLK1 PBD inh)
CCN(CC)CCCNC(=O)c1nn(C)c2c1CS(=O)(=O)c1ccccc1-2	G9a inh 25µM (no result: PLK1 PBD inh)
O=C(C(Cc1ccccc1)n1cccc1)N1CCN(Cc2ccccc2)CC1 (configuration not stated)	G9a inh 32µM, JMJD2A Tudor inconclusive, BAZ2B block 50µM
Cc1ccc(C(C)(O)CS(=O)(=O)Cc2ccccc2)cc1 (configuration not stated)	G9a inh 56.2µM
NCCC[C@@H](CC(=O)N[C@@H]1CCCC[C@H]1C(=O)N[C@H](CC(=O)N[C@@H](CCC(=O)O)CC(=O)O)Cc1c[nH]c2ccccc12)NC(=O)C[C@H](Cc1ccccc1)NC(=O)[C@@H]1CCCC[C@H]1N	none (no result: G9a inh, HP1b binding inh, JMJD2A Tudor, PLK1 PBD inh, BAZ2B block)
COc1ccc(CNC(=O)c2ccc(S(=O)(=O)NCc3ccco3)cc2)cc1	none
CCOc1cc(C2C(C(=O)OC)=C(C)NC3=C2C(=O)c2ccccc23)cc(Cl)c1O (configuration not stated)	G9a inh inconclusive, BAZ2B block inconclusive (no result: PLK1 PBD inh)
CCc1ccc(/C(C)=N/NC(=O)c2ccccn2)cc1	none
CC(C)C[C@@H](CC(=O)N[C@H](CC(=O)N[C@@H]1CCNC[C@H]1C(=O)N[C@H](CC(=O)N[C@@H](CCC(=O)O)CC(=O)O)Cc1ccccc1)C(C)C)NC(=O)[C@@H]1CCCC[C@H]1N	none (no result: G9a inh, HP1b binding inh, JMJD2A Tudor, PLK1 PBD inh, BAZ2B block)
Cc1ccc(NC(=O)CN2CCN(S(=O)(=O)c3ccc(C(C)C)cc3)CC2)cc1F	none (no result: PLK1 PBD inh)
Cc1cc(C)cc(NC(=O)CSc2nc(=O)n(CCCN3CCOCC3)c3c2CCCC3)c1	none
COc1cccc(NC(=O)CSc2nc3ccccc3n2C)c1	JMJD2A Tudor inconclusive, PLK1 PBD inh 17µM
O=Cc1ccccc1-n1cncn1	none
COc1cccc(NC(=O)/C(C#N)=C\c2cn(Cc3ccc(Cl)cc3)c3ccccc23)c1	none (no result: PLK1 PBD inh)
CS/C(N)=N/N=C/c1cc(C)ccc1O	PLK1 PBD inh inconclusive (no result: G9a inh)
Cc1ccc(S(=O)(=O)CNC(=S)c2cccc(Cl)c2)cc1	G9a inh inconclusive, VDR inh inconclusive, PLK1 PBD inh inconclusive
C(=N\N1CCN(c2ccccn2)CC1)/c1ccccn1	G9a inh inconclusive
O=C(Nc1cccnc1N1CCOCC1)c1cc2ccccc2oc1=O	none
O=C1c2ccccc2C(Nc2ccc3c(c2)OCCO3)N1Cc1ccc2c(c1)OCO2 (configuration not stated)	G9a inh inconclusive, JMJD2A Tudor 40µM, BAZ2B block 35µM
N#CC1=CN(Cc2ccccc2)C=C(/C=N/Nc2ccccc2)C1	G9a inh 3.55µM, JMJD2A Tudor inconclusive
CC(=O)OC/C=C(C)/C=C/C=C(C)/C=C/C1=C(C)CCCC1(C)C	VDR inh 40µM! (no result: HP1b binding inh, JMJD2A Tudor, PLK1 PBD inh, BAZ2B block)
Oc1ccc2ccccc2c1CNn1cnnc1	G9a inh 11.2µM
CCNc1ccc(S(=O)(=O)N(C)C)cc1NCC(=O)Nc1ccc(F)c(Cl)c1	G9a inh 50µM, HP1b binding inh inconclusive, JMJD2A Tudor inconclusive, BAZ2B block inconclusive

Bioassay records deposited in PubChem BioAssay by National Center for Advancing Translational Sciences (NCATS).
